# Data published in ChEMBL document CHEMBL3988442, “University of Dundee, Small-Polar-MMV Screening Library” (2021).
# In all, about 69,000 compounds went through this assay and about 1,000 (1.4%) showed an effect of 50% or more. This excerpt belongs to a sample that is enriched for strong results.
# System: Leishmania donovani
# Assay: Leishmania intramacrophage assay
# Format: functional, organism-based
# Design: scale not given: in the data most compounds retested in dose-response had high values
Structure (SMILES),"Percent Effect (30.3 µM, […]) [%]","Percent Effect (30 µM, 30.03 µM) [%]"
Cc1cnn(-c2ccc(S(=O)(=O)N(C)CC(C)(CO)CO)cc2F)c1,-120.1,–
CNC(=O)[C@@]12CCO[C@@H]1CCN(S(=O)(=O)c1cccnc1)C2.O=C(O)C(F)(F)F,–,-13.7
Cn1cc(C2CC(=O)NC23CCN(C(=O)c2cccnc2)CC3)cn1.O=C(O)C(F)(F)F (configuration not stated),56.16,–
CNc1nc(C(=O)N2C[C@H]3CC[C@@H]2CN(S(C)(=O)=O)C3)cs1,50.94,–
Cc1ccccc1C(Nc1ncnc2c1CCNC2)c1ccccc1 (configuration not stated),61.26,–
O=C(c1cocn1)N1CCC2(CC1)CC(OCC1CC1)CO2 (configuration not stated),52.58,–
O=C(Nc1cccc(OCC(F)F)n1)c1ccncc1F,29.54,–
Cc1noc(C)c1-c1cncc(C2CCCN2Cc2cn(C)cn2)n1 (configuration not stated),19.34,–
Cc1nn(C)c(C)c1-c1c(-c2ccccc2)ncn1[C@H](CO)C(=O)O,46.15,–
Cc1c(-c2ccccc2)nc2c(c(C)c(C)n2CCN(C)C)c1N,99.06,–
O=C(c1cnn2c1OCCC2)N1CCC(Cc2ccccc2)CC1,-34.88,–
O=C(O)C(F)(F)F.O=C(c1ccnnc1)N1CCN2C[C@H](Oc3cccc(F)c3)C[C@H]2C1,–,5.462
COc1ccc(CN2CCC3(CC2)CN(c2ccccn2)CCO3)cc1.O=C(O)C(F)(F)F.O=C(O)C(F)(F)F,-28.76,–
CCNc1ncc(-c2cc(-c3ccn(C)c3)nc(N)c2C#N)cn1,-7.222,–
CCc1ccc(-c2cc(C(F)(F)F)nc(N3CCC(N)CC3)n2)cc1,44.83,–
O=C(O)C(F)(F)F.O=C(O)C(F)(F)F.O=C(O)CN1CCCC2(CCN2Cc2cccc(F)c2)C1 (configuration not stated),-0.8696,–
Cc1ccc(C(=O)N2CCC3(CCN(Cc4ccccn4)C3=O)C2)cn1 (configuration not stated),50.83,–
CC(C)(C)CCS(=O)(=O)NCCc1csc(N2CCCC2)n1,30.66,–
CN(Cc1ccsc1)C(=O)c1nc(N2CCCC2)ncc1Cl,20.2,–
Cc1nnc([C@@]23CCO[C@@H]2CCN(S(=O)(=O)c2cccnc2)C3)o1,17.24,–
CN(CCCNC(=O)C1CCCN(C(N)=O)C1)S(C)(=O)=O (configuration not stated),4.871,–
CC1(C)Cc2c(cnn2-c2ccccc2)C(NC2CCSCC2)C1 (configuration not stated),17.91,–
COc1c(CNCc2ccccc2-n2ccnc2)c(C)nn1C,-14,–
CCc1nccn1CCNC1CCN(c2nc3ccc(Cl)cc3s2)CC1,98.8,–
O=C(NC1CC1)C1CCc2nnc(-c3cccc(C(F)(F)F)c3)n21 (configuration not stated),10.31,–
Cn1cncc1CN1CCCC1c1cncc(Oc2ccc(F)cc2)n1 (configuration not stated),23.83,–

Structure (SMILES),"Percent Effect (30.3 µM, […]) [%]","Percent Effect (30 µM, 30.03 µM) [%]"
Cl.c1ccc(CCNc2cccc(C3CCCNC3)n2)cc1 (configuration not stated),71.14,–
CCO[C@@H]1CO[C@@]2(CCCN(C(=O)c3ccc(OC)c(F)c3)C2)C1,–,6.334
O=C1C(NCc2nnc3n2CCCC3)CCN1CC(F)(F)F (configuration not stated),–,-13.74
O=C(Cn1ccc2ccc(Br)cc21)NC[C@@H]1CCCN2CCCC[C@H]12,–,-30.69
CCN(CCO)C(=O)c1cc(Cn2c(C)nc3ccccc32)[nH]n1,22.11,–
O=c1[nH]nc(CNCc2ccc(OC34CCCN(CC3)C4)cc2)[nH]1 (configuration not stated),39.69,–
Cc1ccc(-n2cnc(Cl)c2CO)cc1,12.87,–
CCC(Nc1nc(C)nc2onc(C)c12)c1nc(C)c(C)s1 (configuration not stated),15.33,–
Cc1ncc(C)c(N2CCCC(CO)(Cc3cccc(Cl)c3)C2)n1 (configuration not stated),–,20.29
Cc1noc(C)c1CN(C)C(=O)Cn1c(=O)n(C)c2ccccc21,12.61,–
CCc1c(C(=O)N2CCN(C)[C@@H]3CS(=O)(=O)C[C@@H]32)[nH]c2ccccc12,-15.51,–
Cc1nc(N)ncc1C(=O)N1CCCC(CCc2ccc(F)c(F)c2)C1 (configuration not stated),6.718,–
CN(C)c1ccc(C(=O)N2CCC(c3cc4ncccc4[nH]3)CC2)cc1,-1.505,–
CCc1cnc2c(c1Nc1cccc(OC)c1)c(=O)n(C)c(=O)n2C,19.41,–
O=C(O)C1CN(c2cncc(Cc3ccccc3F)n2)C1,17.92,–
O=C(CC1CC1)NCc1cn2c(n1)CN(C(=O)C1CCOCC1)CC2,-40.34,–
Cc1cc(N2CCCC(O)(CN(C)C)CC2)nc(-c2ccccc2)n1 (configuration not stated),63.47,–
Cc1cc(C(=O)N2CCCC2c2nnc3n2CCCCC3)on1 (configuration not stated),34.8,–
COc1ccccc1N1CC(NC(=O)Cn2cc(C(C)C)nn2)CC1=O (configuration not stated),-4.218,–
Cc1cnn(CCNCC(O)c2ccc(F)c(F)c2)c1 (configuration not stated),-10.99,–
O=C(O)C(F)(F)F.O=C(c1cccc(Cl)c1)N1CC[C@H]2[C@H]1CCN2CC1CC1,23.02,–
CCOCC1CN(C(=O)Cc2cccs2)Cc2ccnn2C1 (configuration not stated),34.28,–
Cc1csc2c(N3CCC(NCCc4ccnn4C)CC3)ncnc12,17.37,–
CCO[C@H]1CO[C@@]2(CCN(Cc3ccc4c(c3)OCO4)C2)C1.O=C(O)C(F)(F)F,9.141,–
CCCN(CC)C(=O)c1cc(Cn2c(C)nc3ccccc32)[nH]n1,56.73,–
CCC(C)Oc1ccc(CNCCNC(C)=O)cc1Cl (configuration not stated),40.54,–
